# Measurements from PubChem BioAssay (NCI).
# About 83,000 compounds went through this panel and 20% of them were active in at least one assay; those are over-represented in the sample as a whole.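 Activity criterion: percent growth below 10, measured after cells in 96-well plates were exposed to a single compound concentration for 48 hours.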 Calls of active or inactive are those of the source.
# System: SNB-75 CNS
# Test: NCI-60 one-dose screen, 48 h (100 = growth as untreated, 0 = no growth, -100 = all killed)
# Conditions: 10 µM unless noted
row,SMILES,growth
1,COc1ccc(/C(C)=C(\c2ccc(Cl)cc2)c2ccc(OCCN3CCCCC3)cc2)cc1,89.1% (inactive)
2,CN(C)CCCC1(c2ccc(F)cc2)OCc2cc(-c3ccc4cc[nH]c4c3)ccc21 (centres undefined),33.8% (inactive)
3,COc1ccc(/C=C/c2ccc3ccccc3n2)c(OC)c1,78% (inactive)
4,CCCCNC(=O)c1cc([N+](=O)[O-])cc(C2CCCCC2)c1O,58.6% (inactive)
5,Cc1ccc(C(=O)c2ccc(CC(=O)N=Nc3c(O)[nH]c4ccc(Br)cc34)n2C)cc1,84% (inactive)
6,CC1=C(C(=O)Nc2ccccc2)C(c2ccc3c(c2)OCO3)NC(=S)N1 (centres undefined),107% (inactive)
7,Nc1nc(N)c2c(n1)NC(c1cccc(Nc3ccnc4cc(C(F)(F)F)ccc34)c1)CC(c1ccc(Br)cc1)=N2 (centres undefined),57.2% (inactive)
8,O=C1c2ccccc2C(=O)c2c1c(C(=O)NCc1ccccc1)c1ccccn21,94.9% (inactive)
9,COc1ccc(-c2ccc(-c3ccc(C(=N)N)nc3)s2)cc1Cl,80.5% (inactive)
10,O=C(CI)NC(=O)NC(=O)NCc1ccccc1,81.4% (inactive)
11,COc1ccc(C2=CC(c3cc(OC)c(OC)c(OC)c3)n3ncnc3N2)cc1 (centres undefined),40.4% (inactive)
12,Cc1ccc(C(=O)Nc2cccc(C#Cc3cccc4[nH]nc(N)c34)c2)cc1C(F)(F)F,88.4% (inactive)
13,CCOC(=O)c1ccccc1-c1c2ccc(=[N+](C)C)cc-2oc2cc(N(C)C)ccc12,7.68% (active)
14,NC(=O)c1c(NC(=O)c2cccc(C(F)(F)F)c2)sc2c1CCC(=O)C2,-75.9% (active)
